Inconclusive results are not listed. Where a call stands in place of a potency, no number is given. The source made the active and inactive calls. Calls follow the shape of the dose curve; as a rule, active = well fitted curve in the direction sought with a large enough effect; inconclusive = small, poorly fitted or top-dose-only effect, or another doubt; inactive = no such curve, though single readings can be large; an effect the other way counts as inactive or inconclusive.

Sequence of Protein phosphatase 1D (Homo sapiens) (O15297 whole entry, looked up): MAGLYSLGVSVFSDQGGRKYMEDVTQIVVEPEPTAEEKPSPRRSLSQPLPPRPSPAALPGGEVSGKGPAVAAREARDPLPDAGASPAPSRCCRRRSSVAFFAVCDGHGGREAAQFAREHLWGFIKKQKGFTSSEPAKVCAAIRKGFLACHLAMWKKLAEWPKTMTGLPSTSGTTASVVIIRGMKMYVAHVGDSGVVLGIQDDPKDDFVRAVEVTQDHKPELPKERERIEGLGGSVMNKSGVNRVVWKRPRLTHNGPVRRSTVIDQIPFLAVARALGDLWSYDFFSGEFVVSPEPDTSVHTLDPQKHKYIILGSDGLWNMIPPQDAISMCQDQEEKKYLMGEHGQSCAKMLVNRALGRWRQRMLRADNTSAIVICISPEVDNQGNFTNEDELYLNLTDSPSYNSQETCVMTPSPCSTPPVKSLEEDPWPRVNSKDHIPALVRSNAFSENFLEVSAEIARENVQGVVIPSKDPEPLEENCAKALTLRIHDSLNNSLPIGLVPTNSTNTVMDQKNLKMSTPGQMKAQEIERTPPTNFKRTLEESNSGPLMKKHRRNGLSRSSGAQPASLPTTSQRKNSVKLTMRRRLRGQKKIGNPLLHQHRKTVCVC

The first experiment concerns the target Protein phosphatase 1D (Homo sapiens) (UniProt O15297). Briefly: RapidFire Mass Spectrometry qHTS Assay for Modulators of WT P53-Induced Phosphatase 1 (WIP1) (AID 1347424).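 Also: amount of dephosphorylated VEPPL-S-QETFS peptide product formed by WIP1.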 The conditions noted are these: WIP1 dephosphorylation of phosphopeptide, RapidFire MS; series mostly up to 63 µM. An outline of the steps: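 RapidFire mass spectrometry measured dephosphorylated peptide after 5 min room-temperature reaction of 2 uM VEPPL-pS-QETFS with 10 nM WIP1 (50 mM Tris-HCl pH 7.5, 30 mM MgCl2, 0.1 mM EGTA, BSA), following 1 hr compound preincubation; 1 uM isotope-labelled product standard.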
(In general: Quantitative high-throughput screening tests each substance at several concentrations.)
On to `NCCCC[C@H](N[C@@H](CCc1ccccc1)C(=O)O)C(=O)N1CCC[C@H]1C(=O)O`, for which the Potency result is “inactive”.
With `O=C(CCCN1CCC(O)(c2ccc(Br)cc2)CC1)c1ccc(F)cc1`, the Potency entry is “inactive”.
Still for that read-out and setting: with `CC(C)(C(=O)c1cccnc1)c1cccnc1` the entry was “inactive”; with `C[n+]1c2cc(N)ccc2cc2ccc(N)cc21` (tested in a mixture with another compound), “inactive”; with `CC(=O)Oc1ccc(C(=C2CCCCC2)c2ccc(OC(C)=O)cc2)cc1`, “inactive”.
Take `CC(C)(Oc1ccc(Cl)cc1)C(=O)O`: the Potency result is “inactive”.
Still for that read-out and setting: in the case of `CC1(C)O[C@@H]2C[C@H]3[C@@H]4CCC5=CC(=O)CC[C@]5(C)[C@@]4(F)[C@@H](O)C[C@]3(C)[C@]2(C(=O)CCl)O1` it was “inactive”; in that of `C[C@H](O)C(=O)Nc1c(I)c(C(=O)NC(CO)CO)c(I)c(C(=O)NC(CO)CO)c1I`, “inactive”.
On the same count and under the same terms, in the case of `CC(C)(C)CC(C)(C)c1ccc(OCCOCC[N+](C)(C)Cc2ccccc2)cc1` it was “inactive”.
The same measure, in the same setting: in the case of `CCCCCCCCCCCCCCNCCO` it was “inactive”.
Take `C=CCc1ccc(O)c(OC)c1`: the Potency entry is “inactive”.
For the compound `OC(CCN1CCCCC1)(c1ccccc1)c1ccccc1`, the Potency entry was “inactive”.
In the case of `C#C[C@]1(OC(C)=O)CC[C@H]2[C@@H]3CCC4=C[C@@H](OC(C)=O)CC[C@@H]4[C@H]3CC[C@@]21C`, the Potency result was “inactive”.
Consider `COc1cc2c(cc1OC)C(C(C(=O)N(CCc1ccc(OC)c(OC)c1OC)CCc1ccc(OC)c(OC)c1OC)c1ccccc1)=NCC2` (centres undefined), for which the Potency entry is “inactive”.
Consider `C#C[C@]1(O)CC[C@H]2[C@@H]3CCc4cc(OC5CCCC5)ccc4[C@H]3CC[C@@]21C`, for which the Potency result is “inactive”.
On to `NC(=O)CC[C@@H]1NC(=O)[C@H](Cc2ccccc2)NC(=O)[C@H](Cc2ccc(O)cc2)NC(=O)CCSSC[C@@H](C(=O)N2CCC[C@H]2C(=O)N[C@@H](CCCN=C(N)N)C(=O)NCC(N)=O)NC(=O)[C@H](CC(N)=O)NC1=O`, for which the Potency result is “inactive”.
Regarding `Nc1ccc(/C=C/c2ccc(N)cc2S(=O)(=O)O)c(S(=O)(=O)O)c1`, the activity change, negative = inhibition was -4.22% [at 0.505 µM] (inactive).
Regarding `Cc1c(C)n(CCN(C)C)c2ccc(C(=O)OCCN(C)C)cc12`, the Potency result was “inactive”.
As to `O=c1ccc2ccccc2o1`, the Potency result was “inactive”.
Consider `CN(C)CC/C=C1/c2ccccc2COc2ccc(CC(=O)O)cc21`, for which the Potency result is “inactive”.
With `Cc1c(C)n(Cc2ccccc2)c2ccc(C(=O)OCCN(C)C)cc12`, the Potency entry is “inactive”.
`CCOC(=O)c1cccc(N)c1`: the Potency result was “inactive”.
As to `COc1cc(/C=C/C(=O)O[C@H]2CC[C@]34C[C@]35CC[C@]3(C)[C@@H]([C@H](C)CCC=C(C)C)CC[C@@]3(C)[C@@H]5CC[C@H]4C2(C)C)ccc1O`, the Potency result is “inactive”.
`CCCCCCCCCCOCC(O)CN` (centres undefined): the Potency result is “inactive”.
Still for that read-out and setting: in the case of `CCCCS(=O)(=O)N[C@@H](Cc1ccc(OCCCCC2CCNCC2)cc1)C(=O)O` it was “inactive”; in that of `NC(CS)C(=O)O` (centres undefined), “inactive”; in that of `CN=C(NC#N)Nc1ccc(C2=NNC(=O)CC2C)cc1` (centres undefined), “inactive”.
With `CC(C)n1nc(-c2cc3cc(O)ccc3[nH]2)c2c(N)ncnc21`, the Potency result is “inactive”.
On the same count and under the same terms, with `COc1cc2c(cc1OC)C(=O)C(CC1CCN(Cc3ccccc3)CC1)C2` (centres undefined) the entry was “inactive”.
Turning to `CC(C)COC(=O)c1ccc(N)cc1`, the Potency entry was “inactive”.
Still for that read-out and setting: in the case of `CN1CCN(C(c2ccccc2)c2ccccc2)CC1` it was “inactive”.
Consider `CCOC(=O)COc1ccc2c(C)c(CCN(CC)CC)c(=O)oc2c1Cl`, for which the Potency result was “inactive”.
On to `O=C1OCCN1/N=C/c1ccc([N+](=O)[O-])o1`, for which the Potency entry is “inactive”.
Turning to `O=C1[C@H]2CCCC[C@H]2C(=O)N1CCCCN1CCN(c2nsc3ccccc23)CC1`, the Potency entry was “inactive”.
Regarding `Cc1cccn2c(=O)c(-c3nnn[nH]3)cnc12`, the Potency result was “inactive”.
As to `CC[C@@H](CO)NCCN[C@@H](CC)CO`, the Potency result was “inactive”.
On the same count and under the same terms, with `NC(=O)c1cc[n+](CC2=C(C(=O)[O-])N3C(=O)[C@@H](NC(=O)Cc4cccs4)[C@H]3SC2)cc1` the entry was “inactive”.

For a further experiment the target is unchanged. Briefly: Rhodamine-PBP qHTS Assay for Modulators of WT P53-Induced Phosphatase 1 (WIP1) (AID 1347425). The conditions noted are these: recombinant WIP1, Rhodamine-PBP phosphate fluorescence, real-time; series mostly up to 57.5 µM. An outline of the steps: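 Read-out: Rhodamine-PBP fluorescence (ex 525/em 598 nm) for released Pi, read each minute for 11 min after adding 10 uM VEPPL-pS-QETFS; signal taken as f1 minus pre-substrate f0. Enzyme 5 nM WIP1 with 1 hr room-temperature compound preincubation.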
As for `NCCCC[C@H](N[C@@H](CCc1ccccc1)C(=O)O)C(=O)N1CCC[C@H]1C(=O)O`, the outcome was inactive.
Turning to `O=C(CCCN1CCC(O)(c2ccc(Br)cc2)CC1)c1ccc(F)cc1`, the result was inactive.
On the same count and under the same terms, in the case of `CC(C)(C(=O)c1cccnc1)c1cccnc1` it was “inactive”; in that of `C[n+]1c2cc(N)ccc2cc2ccc(N)cc21` (tested in a mixture with another compound), “inactive”.
`CC(=O)Oc1ccc(C(=C2CCCCC2)c2ccc(OC(C)=O)cc2)cc1`: the result was inactive.
In the case of `CC(C)(Oc1ccc(Cl)cc1)C(=O)O`, the result was inactive.
Regarding `CC1(C)O[C@@H]2C[C@H]3[C@@H]4CCC5=CC(=O)CC[C@]5(C)[C@@]4(F)[C@@H](O)C[C@]3(C)[C@]2(C(=O)CCl)O1`, the outcome was inactive.
The same measure, in the same setting: in the case of `C[C@H](O)C(=O)Nc1c(I)c(C(=O)NC(CO)CO)c(I)c(C(=O)NC(CO)CO)c1I` it was “inactive”; in that of `CC(C)(C)CC(C)(C)c1ccc(OCCOCC[N+](C)(C)Cc2ccccc2)cc1`, “inactive”.
Consider `CCCCCCCCCCCCCCNCCO`, for which the result was inactive.
Take `C=CCc1ccc(O)c(OC)c1`: the outcome was inactive.
As for `OC(CCN1CCCCC1)(c1ccccc1)c1ccccc1`, the result was inactive.
As to `C#C[C@]1(OC(C)=O)CC[C@H]2[C@@H]3CCC4=C[C@@H](OC(C)=O)CC[C@@H]4[C@H]3CC[C@@]21C`, the outcome was inactive.
On the same count and under the same terms, with `COc1cc2c(cc1OC)C(C(C(=O)N(CCc1ccc(OC)c(OC)c1OC)CCc1ccc(OC)c(OC)c1OC)c1ccccc1)=NCC2` (centres undefined) the entry was “inactive”.
Take `C#C[C@]1(O)CC[C@H]2[C@@H]3CCc4cc(OC5CCCC5)ccc4[C@H]3CC[C@@]21C`: the result was inactive.
As for `NC(=O)CC[C@@H]1NC(=O)[C@H](Cc2ccccc2)NC(=O)[C@H](Cc2ccc(O)cc2)NC(=O)CCSSC[C@@H](C(=O)N2CCC[C@H]2C(=O)N[C@@H](CCCN=C(N)N)C(=O)NCC(N)=O)NC(=O)[C@H](CC(N)=O)NC1=O`, the result was inactive.
On to `Nc1ccc(/C=C/c2ccc(N)cc2S(=O)(=O)O)c(S(=O)(=O)O)c1`, for which the activity change, negative = inhibition is 11.7% [at 0.575 µM] (inactive).
Turning to `Cc1c(C)n(CCN(C)C)c2ccc(C(=O)OCCN(C)C)cc12`, the outcome was inactive.
On to `O=c1ccc2ccccc2o1`, for which the outcome was inactive.
Still for that read-out and setting: in the case of `CN(C)CC/C=C1/c2ccccc2COc2ccc(CC(=O)O)cc21` it was “inactive”; in that of `Cc1c(C)n(Cc2ccccc2)c2ccc(C(=O)OCCN(C)C)cc12`, “inactive”.
As to `CCOC(=O)c1cccc(N)c1`, the result was inactive.
Regarding `COc1cc(/C=C/C(=O)O[C@H]2CC[C@]34C[C@]35CC[C@]3(C)[C@@H]([C@H](C)CCC=C(C)C)CC[C@@]3(C)[C@@H]5CC[C@H]4C2(C)C)ccc1O`, the result was inactive.
In the case of `CCCCCCCCCCOCC(O)CN` (centres undefined), the outcome was inactive.
On to `CCCCS(=O)(=O)N[C@@H](Cc1ccc(OCCCCC2CCNCC2)cc1)C(=O)O`, for which the result was inactive.
Consider `NC(CS)C(=O)O` (centres undefined), for which the outcome was inactive.
For `CN=C(NC#N)Nc1ccc(C2=NNC(=O)CC2C)cc1` (centres undefined), the outcome was inactive.
With `CC(C)n1nc(-c2cc3cc(O)ccc3[nH]2)c2c(N)ncnc21`, the result was inactive.
Regarding `COc1cc2c(cc1OC)C(=O)C(CC1CCN(Cc3ccccc3)CC1)C2` (centres undefined), the outcome was inactive.
`CC(C)COC(=O)c1ccc(N)cc1`: the outcome was inactive.
For the compound `CN1CCN(C(c2ccccc2)c2ccccc2)CC1`, the result was inactive.
On to `CCOC(=O)COc1ccc2c(C)c(CCN(CC)CC)c(=O)oc2c1Cl`, for which the outcome was inactive.
`O=C1OCCN1/N=C/c1ccc([N+](=O)[O-])o1`: the result was inactive.
Still for that read-out and setting: in the case of `O=C1[C@H]2CCCC[C@H]2C(=O)N1CCCCN1CCN(c2nsc3ccccc23)CC1` it was “inactive”; in that of `Cc1cccn2c(=O)c(-c3nnn[nH]3)cnc12`, “inactive”; in that of `CC[C@@H](CO)NCCN[C@@H](CC)CO`, “inactive”.
Turning to `NC(=O)c1cc[n+](CC2=C(C(=O)[O-])N3C(=O)[C@@H](NC(=O)Cc4cccs4)[C@H]3SC2)cc1`, the outcome was inactive.

The values are drawn from PubChem BioAssay (NCATS).
